In all, about 140,000 sequences were measured (“enrichment ratio after two sorts for PhoP signalling”: median about 0, highest 2% from about 11 on). Shown is part of a subset that was picked to be rich in the highest values.
B1: PhoQ; a variant is named by its letters at X, in order, P23837 (parent)
chain: MKKLLRLFFPLSLRVRFLLATAAVVLVLSLAYGMVALIGYSVSFDKTTFRLLRGESNLFYTLAKWENNKLHVELPENIDKQSPTMTLIYDENGQLLWAQRDVPWLMKMIQPDWLKSNGFHEIEADVNDTSLLLSGDHSIQQQLQEVREDDDDAEMTHSVAVNVYPATSRMPKLTIVVVDTIPVELKSSYMVWSWFIYVLSANLLLVIPLLWVAAWWSLRPIEALAKEVRELEEHNRELLNPATTRELTSLVRNLNRLLKSERERYDKYRTTLTDLTHSLKTPLXXLQXXLRSLRSEKMSVSDAEPVMLEQISRISQQIGYYLHRASMRGGTLLSRELHPVAPLLDNLTSALNKVYQRKGVNISLDISPEISFVGEQNDFVEVMGNVLDNACKYCLEFVEISARQTDEHLYIVVEDDGPGIPLSKREVIFDRGQRVDTLRPGQGVGLAVAREITEQYEGKIVAGESMLGGARMEVIFGRQHSAPKDE

Variants of: B1
Assay: enrichment ratio after two sorts for PhoP signalling (ratio (wild type AVST 3.29)); higher = more functional
Settings: with PhoP (E. coli)

Row | Variant | enrichment ratio
1 | MWPS | ≤ 0.25
2 | VCLF | 0.991
3 | LARM | ≤ 0.25
4 | VEST | 4.04
5 | APVK | ≤ 0.25
6 | HAAR | ≤ 0.25
7 | AHCE | ≤ 0.25
8 | AICE | 14.2
9 | AIIE | ≤ 0.25
10 | HKRT | ≤ 0.25
11 | NRGY | ≤ 0.25
12 | DMWC | ≤ 0.25
13 | ANAV | 14.3
14 | SNAV | 12.6
15 | TNAE | ≤ 0.25
16 | MNAV | 2.67
17 | SQAV | 6.43
18 | MNAS | 6.24
19 | TNAT | 11
20 | TNAS | 13.9
21 | TNAV | 27.6
22 | ANAE | ≤ 0.25
23 | AKAV | 0.73
24 | SNAE | 7.95

Row | Variant | enrichment ratio
25 | VMEP | ≤ 0.25
26 | SHGD | ≤ 0.25
27 | NFGC | ≤ 0.25
28 | DFHC | ≤ 0.25
29 | QAAF | ≤ 0.25
30 | RPYT | ≤ 0.25
31 | ANAT | 17.7
32 | TNAA | 13.7
33 | ANLT | 4.56
34 | MNAA | 8.61
35 | ANNT | ≤ 0.25
36 | TNAD | ≤ 0.25
37 | HRYS | ≤ 0.25
38 | LMNM | ≤ 0.25
39 | NMWP | ≤ 0.25
40 | SAPE | ≤ 0.25
41 | SACQ | 13.5
42 | KACQ | ≤ 0.25
43 | SAAM | 7.53
44 | SACK | 0.562
45 | SAMD | ≤ 0.25
46 | SAQP | ≤ 0.25
47 | SACE | 11.7
48 | SACI | 13.7

Row | Variant | enrichment ratio
49 | WVWC | ≤ 0.25
50 | YMTW | ≤ 0.25
51 | YYYE | ≤ 0.25
52 | RLRN | ≤ 0.25
53 | SGRV | ≤ 0.25
54 | NHQI | ≤ 0.25
55 | KQQI | ≤ 0.25
56 | LQQI | ≤ 0.25
57 | TAPA | ≤ 0.25
58 | LAQI | ≤ 0.25
59 | TKQI | 17.5
60 | TQRI | ≤ 0.25
61 | THQI | 24.1
62 | TQQI | 11.5
63 | SHQI | ≤ 0.25
64 | TAQI | 23.7
65 | PTQI | ≤ 0.25
66 | IYTC | ≤ 0.25
67 | SRID | ≤ 0.25
68 | LRCL | ≤ 0.25
69 | VTSC | ≤ 0.25
70 | QCKT | ≤ 0.25
71 | MFMN | ≤ 0.25
72 | YQKV | ≤ 0.25

Row | Variant | enrichment ratio
73 | GKEW | ≤ 0.25
74 | TLQI | 14.7
75 | KSQI | ≤ 0.25
76 | KAQI | ≤ 0.25
77 | VMGP | ≤ 0.25
78 | DKIR | ≤ 0.25
79 | PQLM | ≤ 0.25
80 | KNVL | ≤ 0.25
81 | EARA | ≤ 0.25
82 | FQWE | 1.71
83 | AAME | 30.8
84 | AAMY | ≤ 0.25
85 | LTME | ≤ 0.25
86 | TDME | 11.5
87 | ATME | 7.5
88 | SHME | ≤ 0.25
89 | THME | 49
90 | AAPE | ≤ 0.25
91 | AIME | 1.65
92 | AHME | 12.2
93 | NHME | ≤ 0.25
94 | TDVE | ≤ 0.25
95 | YSHD | ≤ 0.25
96 | PTCC | ≤ 0.25

Row | Variant | enrichment ratio
97 | MPHN | ≤ 0.25
98 | RHYV | ≤ 0.25
99 | TAVD | ≤ 0.25
100 | SIIF | 0.435
101 | YTVM | ≤ 0.25
102 | MTTD | ≤ 0.25
103 | FEVA | ≤ 0.25
104 | FEVM | 11.6
105 | MTIV | ≤ 0.25
106 | LTVM | ≤ 0.25
107 | GTVM | 36.9
108 | MTIM | 25.3
109 | MTTM | 18.5
110 | FCVM | ≤ 0.25
111 | MKTM | ≤ 0.25
112 | MTRM | ≤ 0.25
113 | FLDD | ≤ 0.25
114 | FDRW | ≤ 0.25
115 | VFHM | ≤ 0.25
116 | MSQP | ≤ 0.25
117 | KNYG | ≤ 0.25
118 | SAVM | 4.22
119 | GYAL | ≤ 0.25
120 | IQVM | ≤ 0.25

Row | Variant | enrichment ratio
121 | HEVA | ≤ 0.25
122 | HEVM | 24.4
123 | SCVM | 8.76
124 | SLVM | 2.29
125 | SEVM | 18.7
126 | HEGM | ≤ 0.25
127 | PLAL | ≤ 0.25
128 | GLAL | 12.9
129 | SQVM | 19.6
130 | LWIF | ≤ 0.25
131 | NFST | ≤ 0.25
132 | PYQI | ≤ 0.25
133 | GTRE | ≤ 0.25
134 | SHDG | 1.66
135 | MTPM | ≤ 0.25
136 | MEVM | 12.9
137 | MTVM | 12.8
138 | ITVM | ≤ 0.25
139 | GIVM | 3.78
140 | STVM | 16.3
141 | MTVA | ≤ 0.25
142 | GNVM | 22.8
143 | KYVM | ≤ 0.25
144 | NEVM | 7.03

Row | Variant | enrichment ratio
145 | MAVM | ≤ 0.25
146 | LNVM | ≤ 0.25
147 | WVID | ≤ 0.25
148 | KGWL | ≤ 0.25
149 | GFAY | ≤ 0.25
150 | QNPQ | ≤ 0.25
151 | VYSV | ≤ 0.25
152 | IADP | ≤ 0.25
153 | TERG | ≤ 0.25
154 | EIGI | ≤ 0.25
155 | GLSM | 12.3
156 | GLTI | 11.7
157 | GLTC | ≤ 0.25
158 | GLVM | 16.2
159 | GDSM | 2.79
160 | GLTA | ≤ 0.25
161 | GLWM | ≤ 0.25
162 | GLCK | ≤ 0.25
163 | GLSF | 4.58
164 | RFTN | ≤ 0.25
165 | RWLE | ≤ 0.25
166 | LIDA | ≤ 0.25
167 | LWYT | ≤ 0.25
168 | VRCA | ≤ 0.25

Row | Variant | enrichment ratio
169 | SCQC | ≤ 0.25
170 | DMSA | ≤ 0.25
171 | TMSA | 15.1
172 | TMMN | 11.5
173 | TMMS | 14.5
174 | TMMW | ≤ 0.25
175 | TMSR | ≤ 0.25
176 | TMSQ | 13.5
177 | KMMN | ≤ 0.25
178 | DMMN | ≤ 0.25
179 | TMMD | ≤ 0.25
180 | MMSA | ≤ 0.25
181 | TMGK | ≤ 0.25
182 | FINQ | ≤ 0.25
183 | DCDV | ≤ 0.25
184 | ECGF | ≤ 0.25
185 | EREC | ≤ 0.25
186 | TNHL | ≤ 0.25
187 | WDRM | ≤ 0.25
188 | KETS | ≤ 0.25
189 | RLAR | ≤ 0.25
190 | DGIV | ≤ 0.25
191 | KMLV | ≤ 0.25
192 | FDFL | ≤ 0.25

Row | Variant | enrichment ratio
193 | TMGG | 15.7
194 | TMWT | ≤ 0.25
195 | TMSI | 14.2
196 | DMSI | ≤ 0.25
197 | TMVG | ≤ 0.25
198 | TMSK | ≤ 0.25
199 | TMMT | 22.9
200 | TMMV | 4.75
201 | TMTG | 3.06
202 | TMMG | 23.4
203 | TMWG | ≤ 0.25
204 | MMMT | ≤ 0.25
205 | IFIA | ≤ 0.25
206 | IGQM | ≤ 0.25
207 | PWGS | ≤ 0.25
208 | AYGE | ≤ 0.25
209 | THGQ | ≤ 0.25
210 | LATF | ≤ 0.25
211 | VFAS | ≤ 0.25
212 | ESNS | ≤ 0.25
213 | PACG | ≤ 0.25
214 | ITYK | ≤ 0.25
215 | HKVF | ≤ 0.25
216 | KKSE | ≤ 0.25

Row | Variant | enrichment ratio
217 | ILEH | ≤ 0.25
218 | TMHQ | 15.4
219 | TMWH | ≤ 0.25
220 | TMHP | ≤ 0.25
221 | TMQF | 16.1
222 | TMWQ | ≤ 0.25
223 | DMQF | ≤ 0.25
224 | MPHD | ≤ 0.25
225 | PCPI | ≤ 0.25
226 | GGFW | ≤ 0.25
227 | ESEG | ≤ 0.25
228 | PDQD | ≤ 0.25
229 | VWER | ≤ 0.25
230 | MRPD | ≤ 0.25
231 | SKTA | 0.276
232 | SKCI | 16.6
233 | SKAV | 4.49
234 | SKKL | ≤ 0.25
235 | SKCS | 6.51
236 | SKPL | ≤ 0.25
237 | SKTI | 14.2
238 | SKTS | 3.33
239 | SKCL | 11.8
240 | SKMI | 4.44

Row | Variant | enrichment ratio
241 | SKMV | 14.3
242 | SKCK | ≤ 0.25
243 | VFSR | ≤ 0.25
244 | FRTG | ≤ 0.25
245 | PMFK | ≤ 0.25
246 | FGSI | ≤ 0.25
247 | VKKE | ≤ 0.25
248 | PRSV | ≤ 0.25
249 | SKAT | 5.34
250 | SKCA | 11.7
251 | SKMT | 10.8
252 | SKHP | ≤ 0.25
253 | SKKQ | ≤ 0.25
254 | SKPI | ≤ 0.25
255 | SKCT | 14.2
256 | SKPY | ≤ 0.25
257 | SKCE | 5.46
258 | SKCY | 16.7
259 | SKMQ | 13.1
260 | SKKI | ≤ 0.25
261 | DRIT | ≤ 0.25
262 | DNWQ | ≤ 0.25
263 | SKHF | ≤ 0.25
264 | MKCF | ≤ 0.25

Row | Variant | enrichment ratio
265 | SKCF | 13.8
266 | SKFW | ≤ 0.25
267 | SKIV | 4.99
268 | SKCV | 12.3
269 | IRSK | ≤ 0.25
270 | GTMP | ≤ 0.25
271 | NADQ | ≤ 0.25
272 | FFYQ | ≤ 0.25
273 | QEYQ | 30.4
274 | QGYQ | 13.9
275 | STYQ | ≤ 0.25
276 | TTYQ | 11.4
277 | QPYQ | ≤ 0.25
278 | YTYQ | ≤ 0.25
279 | NGYQ | ≤ 0.25
280 | TGYQ | 15.9
281 | KSYQ | ≤ 0.25
282 | RGYQ | ≤ 0.25
283 | QTYQ | 4.58
284 | DEAF | ≤ 0.25
285 | WEER | ≤ 0.25
286 | ADHC | ≤ 0.25
287 | NYMN | ≤ 0.25
288 | WKDT | ≤ 0.25

Row | Variant | enrichment ratio
289 | EGGF | ≤ 0.25
290 | WIPQ | ≤ 0.25
291 | TQYQ | 27.1
292 | IQYQ | ≤ 0.25
293 | TQYD | 3.43
294 | TGDI | ≤ 0.25
295 | WKRD | ≤ 0.25
296 | KGIQ | ≤ 0.25
297 | TVAA | 20.7
298 | PVAA | ≤ 0.25
299 | NVAG | ≤ 0.25
300 | PVAG | ≤ 0.25
301 | TVAT | 16.8
302 | NVAT | ≤ 0.25
303 | NVAN | ≤ 0.25
304 | TVAG | 17.8
305 | TVAN | 16.9
306 | FVAA | ≤ 0.25
307 | SPAN | ≤ 0.25
308 | FVAT | ≤ 0.25

— a collection of fitness landscapes (doi:10.1126/science.1257360)
